# In the supplement of paper PMC4466140:
# B1: unnamed (peptide)
# chain: RSVKRPRRAPRPVVS
# How the values were obtained:
# Assay in all cases: SPOT peptide array binding signal intensity (averaged, normalized) (arbitrary units (background-subtracted, floor 0; scale differs between SH3 domains)); higher = stronger binding of the SH3 domain to the peptide
# CaNbp2 = biological target: CaNbp2
# Summary of the method: (§1)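 Binding signal is given in arbitrary units that differ between domains and is the normalized, background-subtracted spot intensity averaged across replicates. Each GST-SH3 fusion from one of four yeast species was made in E. coli BL21(DE3), purified on glutathione Sepharose and incubated at 10 μg/ml overnight at 4°C on cellulose-bound synthetic 15-mer peptides in which cysteines were replaced by serines. Detection used anti-GST antibody, an HRP anti-mouse secondary and luminol, followed by imaging and Genespotter quantification.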
# CaRvs167 = biological target: CaRvs167
# Summary of the method: as §1
# CaRvs167-3 = biological target: CaRvs167-3
# Summary of the method: as §1
# CaSho1 = biological target: CaSho1
# Summary of the method: as §1
# CaSla1-D1-D2 = biological target: CaSla1-D1-D2
# Summary of the method: as §1
# CaSla1-D3 = biological target: CaSla1-D3
# Summary of the method: as §1
# ScAbp1 = biological target: ScAbp1
# Summary of the method: as §1
# ScBbc1 = biological target: ScBbc1
# Summary of the method: as §1
# ScBem1-D1 = biological target: ScBem1-D1
# Summary of the method: as §1
# ScBzz1-D1 = biological target: ScBzz1-D1
# Summary of the method: as §1
# ScBzz1-D2 = biological target: ScBzz1-D2
# Summary of the method: as §1
# ScCyk3 = biological target: ScCyk3
# Summary of the method: as §1
# ScFus1 = biological target: ScFus1
# Summary of the method: as §1
# ScHof1 = biological target: ScHof1
# Summary of the method: as §1
# ScHse1 = biological target: ScHse1
# Summary of the method: as §1
# ScLsb1 = biological target: ScLsb1
# Summary of the method: as §1
# ScLsb2 = biological target: ScLsb2
# Summary of the method: as §1
# ScLsb3 = biological target: ScLsb3
# Summary of the method: as §1
# ScLsb4 = biological target: ScLsb4
# Summary of the method: as §1
# ScMyo3 = biological target: ScMyo3
# Summary of the method: as §1
# ScMyo5 = biological target: ScMyo5
# Summary of the method: as §1
# ScNbp2 = biological target: ScNbp2
# Summary of the method: as §1
# ScPex13 = biological target: ScPex13
# Summary of the method: as §1
# ScRvs167 = biological target: ScRvs167
# Summary of the method: as §1
# ScSho1 = biological target: ScSho1
# Summary of the method: as §1
# ScSla1-D1-D2 = biological target: ScSla1-D1-D2
# Summary of the method: as §1
# ScSla1-D3 = biological target: ScSla1-D3
# Summary of the method: as §1
# SpAbp1-D1 = biological target: SpAbp1-D1
# Summary of the method: as §1
# SpBbc1 = biological target: SpBbc1
# Summary of the method: as §1
# SpBzz1-D1 = biological target: SpBzz1-D1
# Summary of the method: as §1
# SpBzz1-D2 = biological target: SpBzz1-D2
# Summary of the method: as §1
# SpCyk3 = biological target: SpCyk3
# Summary of the method: as §1
# SpHof1 = biological target: SpHof1
# Summary of the method: as §1
# SpHof1-2 = biological target: SpHof1-2
# Summary of the method: as §1
# SpHof1-3 = biological target: SpHof1-3
# Summary of the method: as §1
# SpHse1 = biological target: SpHse1
# Summary of the method: as §1
# SpLsb1 = biological target: SpLsb1
# Summary of the method: as §1
# SpLsb4 = biological target: SpLsb4
# Summary of the method: as §1
# SpMyo1 = biological target: SpMyo1
# Summary of the method: as §1
# SpNbp2 = biological target: SpNbp2
# Summary of the method: as §1
# SpPex13 = biological target: SpPex13
# Summary of the method: as §1
# SpRvs167 = biological target: SpRvs167
# Summary of the method: as §1
# SpSla1-D1-D2 = biological target: SpSla1-D1-D2
# Summary of the method: as §1
# SpSla1-D3 = biological target: SpSla1-D3
# Summary of the method: as §1
binder,measurement,setting,value
B1,SPOT peptide array binding signal intensity,CaNbp2,1160
same,SPOT peptide array binding signal intensity,CaRvs167,20.3
same,SPOT peptide array binding signal intensity,CaRvs167-3,26.5
same,SPOT peptide array binding signal intensity,CaSho1,198
same,SPOT peptide array binding signal intensity,CaSla1-D1-D2,990
same,SPOT peptide array binding signal intensity,CaSla1-D3,0.5
same,SPOT peptide array binding signal intensity,ScAbp1,113
same,SPOT peptide array binding signal intensity,ScBbc1,306
same,SPOT peptide array binding signal intensity,ScBem1-D1,46.5
same,SPOT peptide array binding signal intensity,ScBzz1-D1,11.5
same,SPOT peptide array binding signal intensity,ScBzz1-D2,26
same,SPOT peptide array binding signal intensity,ScCyk3,32
same,SPOT peptide array binding signal intensity,ScFus1,260
same,SPOT peptide array binding signal intensity,ScHof1,5.25
same,SPOT peptide array binding signal intensity,ScHse1,1150
same,SPOT peptide array binding signal intensity,ScLsb1,156
same,SPOT peptide array binding signal intensity,ScLsb2,31.5
same,SPOT peptide array binding signal intensity,ScLsb3,3170
same,SPOT peptide array binding signal intensity,ScLsb4,192
same,SPOT peptide array binding signal intensity,ScMyo3,1
same,SPOT peptide array binding signal intensity,ScMyo5,4.25
same,SPOT peptide array binding signal intensity,ScNbp2,2270
same,SPOT peptide array binding signal intensity,ScPex13,2.75
same,SPOT peptide array binding signal intensity,ScRvs167,75
same,SPOT peptide array binding signal intensity,ScSho1,344
same,SPOT peptide array binding signal intensity,ScSla1-D1-D2,839
same,SPOT peptide array binding signal intensity,ScSla1-D3,15.8
same,SPOT peptide array binding signal intensity,SpAbp1-D1,146
same,SPOT peptide array binding signal intensity,SpBbc1,12
same,SPOT peptide array binding signal intensity,SpBzz1-D1,250
same,SPOT peptide array binding signal intensity,SpBzz1-D2,≤ 0
same,SPOT peptide array binding signal intensity,SpCyk3,2
same,SPOT peptide array binding signal intensity,SpHof1,268
same,SPOT peptide array binding signal intensity,SpHof1-2,7
same,SPOT peptide array binding signal intensity,SpHof1-3,748
same,SPOT peptide array binding signal intensity,SpHse1,234
same,SPOT peptide array binding signal intensity,SpLsb1,214
same,SPOT peptide array binding signal intensity,SpLsb4,2230
same,SPOT peptide array binding signal intensity,SpMyo1,16
same,SPOT peptide array binding signal intensity,SpNbp2,412
same,SPOT peptide array binding signal intensity,SpPex13,10.5
same,SPOT peptide array binding signal intensity,SpRvs167,11.2
same,SPOT peptide array binding signal intensity,SpSla1-D1-D2,≤ 0
same,SPOT peptide array binding signal intensity,SpSla1-D3,3
